IL-1B inflam inh: inflammasome signaling inhibition, IL-1 beta readout | THP-1 LPS/ATP IL-1B secretion, AlphaLISA, 16 h; active compounds read low | activity change, % at 57.5 µM | actives 4.7% (n = 360,000); in the data active = activity change below about -50%; inconclusive = mostly about -30% to -49%
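Secreted IL-1B measured by AlphaLISA bead assay after 16 h compound exposure of THP-1 cells; compounds (final up to 57.5 uM) added 1 h before LPS (250 ng/mL) and ATP (1.25 mM) stimulation; lower signal means less secretion.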
TDP1 cell noCPT: qHTS for Inhibitors of human tyrosyl-DNA phosphodiesterase 1 (TDP1): qHTS in cells in absence of CPT; AID 686978, 2013; Potency, µM (highest dose often 46.2 µM), without a hit: top-dose activity change, negative = growth inhibition, actives largely listed as inhibitors; actives 15% (n = 420,000); DT40 Tdp1-/- hTDP1 cells, no CPT, ATP luminescence, 48 h; also: potency is read from the fitted curve at half-maximal effect; nearly all actives have a fitted effect of over 55% in size
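Cells were dispensed at 400 per well, compounds added by pin tool, plates incubated ≥48 hr at 37 °C, then CellTiter-Glo added for 30 min at room temperature before luminescence reading. Line: DT40 Tdp1-/- complemented with hTDP1; camptothecin omitted.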
HT1080 IDH1KD tx: toxicity to HT-1080 IDH1 knockdown cells (counter line). HT-1080 IDH1 knockdown viability, ATP luminescence, 48 h. Potency, µM (titrated, usually from 46.1 µM), for the others: at the highest dose activity, negative = toxicity, usual class: cytotoxic. actives 2% (n = 360,000). AID 686971;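 also: potency is read from the fitted curve at half-maximal effect; 0% = DMSO wells and -100% = cell-free medium wells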
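Knockdown cells (IDH1KD HT-1080) received compounds 2 h after plating at 750 cells/well and were kept 48 h at 37 °C in 5% FBS RPMI. A CellTiter-Glo luminescence read gave % activity for curve fitting.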
HT1080NT lethal: kills 2HG-producing HT-1080-NT fibrosarcoma cells | HT-1080-NT fibrosarcoma viability, CellTiter-Glo ATP luminescence, 48 h | Potency, µM (top dose mostly 46.1 µM), inactives show top-dose activity, negative = less viability, usual class: cytotoxic | actives 1.6% (n = 360,000);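 also: NT is the 2HG producing partner of a matched IDH1 knockdown line; potency is read from the fitted curve at half-maximal effect; 0% = DMSO-treated cells and -100% = media-only wells without cells; nearly all actives have a fitted effect of over 55% in size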
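Fibrosarcoma NT cells, 750 per well in 5% FBS RPMI, were exposed to compound for 48 hours. Viability: CellTiter-Glo luminescence.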
DT40 TDP1 CPT: growth inhibition of DT40 Tdp1-/-;hTDP1 cells with camptothecin (screen for TDP1 inhibitors); chicken DT40 Tdp1-/-;hTDP1 cells + 20 nM CPT, ATP luminescence, 48 h; Potency, µM (top dose mostly 46.2 µM), inactives show at the highest dose activity change, negative = growth inhibition, most hits filed as inhibitors; actives 12% (n = 420,000); AID 686979; also: potency is read from the fitted curve at half-maximal effect; nearly all actives have a fitted effect of over 55% in size
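Chicken DT40 Tdp1-/- cells complemented with human TDP1, 400 cells/well, exposed to compounds plus 20 nM camptothecin for at least 48 h at 37 C; viability read as ATP content by CellTiter-Glo luminescence.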
Starred values were filed as active, the others as inactive; ? = inconclusive; / = no result given. This is a sample that favours compounds with a hit; in the whole collection about 19% have one here. Unless noted, calls follow the shape of the dose curve; as a rule, active = well fitted curve in the direction sought with a large enough effect; inconclusive = small, poorly fitted or top-dose-only effect, or another doubt; inactive = no such curve, though single readings can be large; an effect the other way counts as inactive or inconclusive. Unless noted, % is scaled to controls: 0 for no effect and ±100 for the full control effect.

SMILES	IL-1B inflam inh	TDP1 cell noCPT	HT1080 IDH1KD tx	HT1080NT lethal	DT40 TDP1 CPT
COc1ccc(-c2cc(C(F)(F)F)nc(SCC(=O)NCc3ccc(Cl)cc3)n2)cc1	/	?	/	/	-2.2%
c1ccc2c(c1)NC1(CCCC1)n1c-2nc2ccccc21	-79.3*	?	-22.9%	-1.4%	?
CCOC(=O)C1(C)CCCN(C(=O)c2cc(F)cc(F)c2)C1 (centres undefined)	32.8	?	0.2%	27.6%	?
COc1cc(Cl)c(C)cc1NC(=O)CCN1C(=O)NC(C)(C)C1=O	9.0	-7.2%	2.5%	2.6%	18.1%
Cc1cccc(OCc2n[nH]c(=S)n2C2CCCCC2)c1	20.8	?	?	?	23.1µM*
COc1c(C)cc(Br)cc1C(=O)Nc1ccc(C)cc1[N+](=O)[O-]	-6.5	13µM*	-2.1%	6.4%	?
Cc1ccc(C)c(C(=O)CN2C(=O)NC3(CCC(C)CC3)C2=O)c1 (centres undefined)	-2.8	-25.4%	-12.5%	-3.8%	-28.5%
COc1ccc(-c2nnc3sc(-c4ccccc4OC)nn23)cc1	-27.0	?	9.1%	20.2%	-19.6%
COc1ccc(C(CC(=O)Nc2cc(OC)c(OC)c(OC)c2)N2Cc3ccccc3C2=O)cc1 (centres undefined)	/	23.1µM*	/	/	23.1µM*
N#CCC(=O)NCC1(c2ccccc2)CCCC1	19.7	12.9%	5.3%	8.2%	8.9%
COc1cc(C(=O)N2CCc3ccccc32)cc(OC)c1OC	15.2	-26.7%	-5.5%	-14.5%	-1.3%
CC1CC(=O)c2c(cc3c(-c4c(O)cc(O)c5c(O)c6c(cc45)OC(C)CC6=O)c(O)cc(O)c3c2O)O1 (centres undefined)	3.4	1.3µM*	5.17µM*	4.61µM*	1.03µM*
CCOC(=O)C1=CN(Cc2cccc(F)c2)S(=O)(=O)N(C)C1c1ccc(C(F)(F)F)cc1 (centres undefined)	-6.0	?	0.0%	12.3%	?
Cc1ccc(N(Cc2cccs2)C(=O)C(C)Oc2ccc(Cl)c(C)c2)cc1 (centres undefined)	/	9.2µM*	/	/	11.6µM*
COc1ccc(NC(=O)Nc2cccc3c2O[C@H](CN(C)S(=O)(=O)c2ccccc2)[C@@H](C)CN([C@H](C)CO)C3=O)cc1	-17.3	?	?	-8.2%	18.4µM*
COc1cc2c(NC3CCN(C)CC3)nc(N3CCCN(C)CC3)nc2cc1OCC1CCCCN1 (centres undefined)	/	?	/	/	11.2µM*
Cc1ccc(S(=O)(=O)CC2CSc3nc4ccccc4n32)cc1 (centres undefined)	-3.1	1.84µM*	?	-6.6%	1.84µM*
CCN(CC)C(=O)c1cccc(-c2csc(C(NC(C)=O)c3cccc(OC)c3)n2)c1 (centres undefined)	13.4	?	5.6%	-7.5%	?
CCC(C)NC(=O)CCSc1nc(-c2ccc(OC)cc2)cc(C(F)(F)F)n1 (centres undefined)	/	16.4µM*	/	/	?
C#CCOCCOCCOCCNc1nc(N2CCN(C(=O)CCCCCCCCCCNC(=O)Cn3cc(C[C@@H](C)O)nn3)CC2)nc(N2CCN(C(=O)CCCCCCCCCCNC(=O)[C@@H]([C@H](C)CC)n3cc(CCCCCN)nn3)CC2)n1	-105.1*	5.8µM*	23.1µM*	18.4µM*	13µM*
COC(=O)c1ccc(COC(=O)c2ccc(CO)cc2)o1	7.6	2.8%	-1.3%	-2.3%	1.4%
CN(c1ccccc1)S(=O)(=O)c1ccc(Cl)c(C(=O)NC2=NCCS2)c1	-15.0	?	-0.1%	-2.7%	?
COC(=O)N1C(=O)[C@@](c2ccccc2)(C(C)C)N1C(=O)OC	?	?	-8.7%	-0.5%	16.4µM*
CC(C)(C)OC(=O)C[C@H]1C/C=C\C[C@H](CC(=O)NCCO)C(=O)N2CCC[C@@H]2COC1=O	7.3	-20.8%	13.1%	23.7%	-8.5%
O=C(CSc1nnc(-c2cccs2)o1)Nc1cccc(S(=O)(=O)N2CCCCC2)c1	-1.2	-7.8%	1.9%	2.7%	-17.1%

From PubChem
